Test results taken from PubChem BioAssay (NCI).
About 83,000 compounds went through this panel and 20% of them were active in at least one assay; those are over-represented in the sample as a whole.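 How to read the values: 0–100, growth inhibition (40 = 60% inhibited); 0, no net growth; -100 to 0, cell death (-40 = 40% of starting cells died; -100 = all dead).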 The source made the active and inactive calls. Rule for the calls: active = growth percent below 10; inactive = the rest.

Assays:
Test in all cases: NCI-60 one-dose screen, 48 h (100 = growth as untreated, 0 = no growth, -100 = all killed)
Conditions in all cases: 10 µM
HT29 colon = test system: HT29 colon
SNB-75 CNS = test system: SNB-75 CNS
SNB-19 CNS = test system: SNB-19 CNS
U251 CNS = test system: U251 CNS
PC-3 prostate = test system: PC-3 prostate
SK-MEL-5 melanoma = test system: SK-MEL-5 melanoma
UACC-62 melanoma = test system: UACC-62 melanoma
LOX IMVI melanoma = test system: LOX IMVI melanoma
SK-MEL-2 melanoma = test system: SK-MEL-2 melanoma
SK-MEL-28 melanoma = test system: SK-MEL-28 melanoma

Measured: growth

COc1cc(C(=C2O[C@@H]([C@H]3COC(C)(C)O3)[C@H]3OC(C)(C)O[C@@H]23)c2cc(OC)c(OC)c(OC)c2)cc(OC)c1OC
inactive: HT29 colon 114% | SNB-75 CNS 99.8% | SNB-19 CNS 109% | U251 CNS 107% | PC-3 prostate 90% | SK-MEL-5 melanoma 105% | UACC-62 melanoma 100% | LOX IMVI melanoma 99.1% | SK-MEL-2 melanoma 158%

CCN(CC)CCCOCCCNc1cc(OC)cc2cccnc12
inactive: HT29 colon 96.1% | SNB-75 CNS 94.7% | SNB-19 CNS 91.4% | U251 CNS 91.5% | PC-3 prostate 86.6% | SK-MEL-5 melanoma 96.4% | UACC-62 melanoma 82.1% | LOX IMVI melanoma 90.2% | SK-MEL-28 melanoma 103% | SK-MEL-2 melanoma 107%

COc1ccc(Cl)cc1C(=O)Nc1nc2ccc(Cl)cc2s1
inactive: HT29 colon 109% | SNB-75 CNS 74.3% | SNB-19 CNS 103% | U251 CNS 87.3% | PC-3 prostate 84.4% | SK-MEL-5 melanoma 92.8% | UACC-62 melanoma 91.5% | LOX IMVI melanoma 81.2% | SK-MEL-28 melanoma 105% | SK-MEL-2 melanoma 104%

Cc1nc2ccc(CN(C)c3ccc(C(=O)N[C@@H](CCC(=O)O)C(=O)O)s3)cc2c(=O)[nH]1
inactive: HT29 colon 55.1% | SNB-75 CNS 43.4% | SNB-19 CNS 42.8% | U251 CNS 56.3% | PC-3 prostate 56.5% | SK-MEL-5 melanoma 28.7% | UACC-62 melanoma 40.1% | LOX IMVI melanoma 26.8% | SK-MEL-2 melanoma 105%

O=[P@@]1(c2ccccc2)O[C@H](COCc2ccccc2)[C@@H](OCc2ccccc2)[C@H](OCc2ccccc2)[C@H]1O
inactive: HT29 colon 90.8% | SNB-19 CNS 55.3% | U251 CNS 39.4% | PC-3 prostate 78.7% | SK-MEL-5 melanoma 73% | UACC-62 melanoma 50.8% | LOX IMVI melanoma 95.7% | SK-MEL-28 melanoma 97% | SK-MEL-2 melanoma 67.2%
active: SNB-75 CNS -12.1%

CCCC1(CC(=O)O)OCCc2c1[nH]c1ccccc21 (stereo not drawn)
inactive: HT29 colon 110% | SNB-75 CNS 65.8% | SNB-19 CNS 128% | U251 CNS 108% | PC-3 prostate 91.7% | SK-MEL-5 melanoma 100% | UACC-62 melanoma 93.2% | LOX IMVI melanoma 108% | SK-MEL-2 melanoma 114%

Oc1[nH]c2ccc(Cl)cc2c1/C=c1/ccc2c(c1)N=C(c1cc(F)cc(F)c1)N=2
inactive: HT29 colon 22.7% | SNB-75 CNS 11% | SNB-19 CNS 77% | U251 CNS 73.9% | PC-3 prostate 62.6% | SK-MEL-5 melanoma 35.5% | UACC-62 melanoma 44.8% | LOX IMVI melanoma 47.2% | SK-MEL-28 melanoma 65.4% | SK-MEL-2 melanoma 54.8%

COc1cc([C@@H]2c3cc4c(cc3C(Br)[C@H]3COC(=O)[C@H]23)OCO4)cc(OC)c1OC (stereo partly drawn)
inactive: UACC-62 melanoma 14.1% | LOX IMVI melanoma 23.8%
active: HT29 colon -10.4% | SNB-75 CNS 9.76% | SNB-19 CNS -32.3% | U251 CNS 1.29% | PC-3 prostate 0.631% | SK-MEL-5 melanoma -64.9% | SK-MEL-2 melanoma 7.95%

COc1cc(-c2cc(-c3cc4c([nH]c5ccccc54)c(-c4cc(OC)c(OC)c(OC)c4)n3)cc(-c3ccccc3)n2)cc(OC)c1OC
inactive: HT29 colon 44.4% | SNB-75 CNS 36.2% | SNB-19 CNS 66% | U251 CNS 62.1% | PC-3 prostate 48.3% | SK-MEL-5 melanoma 40.1% | UACC-62 melanoma 40% | LOX IMVI melanoma 59.5% | SK-MEL-28 melanoma 62.5% | SK-MEL-2 melanoma 46%

COc1ccccc1CNCCN1C(=O)c2ccc3c4c(ccc(c24)C1=O)C(=O)N(CCNCc1ccccc1OC)C3=O
active: HT29 colon -36.1% | SNB-75 CNS -96.1% | SNB-19 CNS -91.4% | U251 CNS -81.4% | PC-3 prostate -75.4% | SK-MEL-5 melanoma -100% | UACC-62 melanoma -93.3% | LOX IMVI melanoma -82.3% | SK-MEL-2 melanoma -74.6%

CCCCCCCCCCCCCCCCCCOCC(COCCOCC[N+]1(CCCCCC(=O)[O-])CCCC1)Oc1ncccn1 (stereo not drawn)
active: SNB-75 CNS 6.6% | U251 CNS 8.23% | PC-3 prostate 0.371%
inactive: HT29 colon 22.7% | SNB-19 CNS 18.5% | SK-MEL-5 melanoma 45.3% | UACC-62 melanoma 54.4% | LOX IMVI melanoma 39.9% | SK-MEL-2 melanoma 70.3%

O=C(Nc1ccc(Cl)cc1)N1NC(c2ccc(Cl)cc2)C=C1c1ccccc1 (stereo not drawn)
inactive: HT29 colon 103% | SNB-75 CNS 72.1% | SNB-19 CNS 109% | U251 CNS 97.1% | PC-3 prostate 107% | SK-MEL-5 melanoma 94.6% | UACC-62 melanoma 105% | LOX IMVI melanoma 104% | SK-MEL-28 melanoma 109% | SK-MEL-2 melanoma 107%

COC(=O)c1ccc(=O)oc1
inactive: HT29 colon 113% | SNB-75 CNS 91.1% | SNB-19 CNS 103% | U251 CNS 97.4% | PC-3 prostate 91.5% | SK-MEL-5 melanoma 103% | UACC-62 melanoma 93.6% | LOX IMVI melanoma 98.4% | SK-MEL-2 melanoma 91.9%

Cc1cc(N(CCCNc2ccnc3cc(Cl)ccc23)Cc2cccs2)nc(Cl)n1
active: HT29 colon 7.06% | SK-MEL-5 melanoma -14.9% | LOX IMVI melanoma 8.99%
inactive: SNB-75 CNS 49.2% | SNB-19 CNS 76.1% | U251 CNS 40% | PC-3 prostate 40.4% | UACC-62 melanoma 47.5% | SK-MEL-28 melanoma 81.5% | SK-MEL-2 melanoma 64.7%
